Molecules are shown by their SMILES. In all, about 66,000 compounds went through this assay and about 960 (1.5%) showed an effect of 50% or more. Many of the other results were omitted from the sample, so strong results are more common in it than they were.

The assay concerns Trypanosoma brucei. The assay is described as follows: Trypanosoma brucei 72 hour study. Also noted: scale not given: in the data most compounds retested in dose-response had high values. Format: functional, organism-based.

With `Fc1ccccc1C1NCCc2cc3c(cc21)OCCO3` (stereo unspecified), under “30.3 µM, […]”, the “Percent Effect” value stood at 18.61%. The same measure, in the same setting: the same measure for `O=C(O)C(F)(F)F.c1cncc(N2CCC3(CCCN(c4ccncc4)C3)CC2)c1`: -3.759%. In the case of `CN(C[C@@H]1CCC[C@@H]2CN(c3ncccn3)C[C@@H]21)C1CC1.O=C(O)C(F)(F)F`, for the setting “30.3 µM, […]”, the “Percent Effect” value is -3.838%. Turning to `CCC1CCCCN1CCNC(=O)N1CCN(Cc2ccon2)CC1` (stereo unspecified), the “Percent Effect” value (30 µM, 30.03 µM) is 20.59%. With `NC(=O)NCC1CCCCN1C(=O)c1cccc(Cl)c1` (stereo unspecified), the “Percent Effect” value (30.3 µM, […]) is recorded as -13.75%.

In the case of `CC(C)N1CCCC1c1cc(CO)[nH]n1.O=CO` (stereo unspecified), where the note is “30.3 µM, […]”, the “Percent Effect” value came to -7.818%. Take `COC(=O)CCNC(=O)c1cnc(Cc2ccc(F)cc2)s1`: the “Percent Effect” value (30 µM, 30.03 µM) is 3.867%. Consider `CCN1c2ccc(-c3cncn3CCCn3ccnc3C)cc2CC1C.Cl` (stereo unspecified), for which, where the note is “30.3 µM, […]”, the “Percent Effect” value amounted to 7.904%. `O=C(Nc1cccc(CN2CCOC2=O)c1)N1CCSCC1`: the “Percent Effect” value (30 µM, 30.03 µM) is 53.61%.

Turning to `COCCN1CCC(CNC(=O)C2(c3ccccc3)CCC2)C1` (stereo unspecified), the “Percent Effect” value (30.3 µM, […]) is listed as -7.306%. With `CCOc1ccc(N2CCCN=C2NC(=O)c2cccc(OC)c2)cc1`, the “Percent Effect” value (30.3 µM, […]) is listed as -26.63%.

For `COCCN1CCC(CNC(=O)C2(c3ccccc3)CCOCC2)C1` (stereo unspecified), the “Percent Effect” value (30.3 µM, […]) came out at -10.94%. Still for that read-out and setting: the same measure for `CCCN(CCC)c1ncc(S(=O)(=O)c2ccccc2)c(N)n1`: 81.44%. Turning to `CN(C)C(=O)N[C@H]1CN(Cc2ccc3c(c2)OCO3)[C@@H]2CCCO[C@H]12.O=C(O)C(F)(F)F`, the “Percent Effect” value (30.3 µM, […]) was -7.695%. As for `CN(CC1COc2ccccc2O1)C(=O)c1ccc(-c2cn[nH]c2)nc1` (stereo unspecified), the “Percent Effect” value (30 µM, 30.03 µM) came out at 34.02%. For `CC(C)Oc1cccc(-c2nc3c([nH]2)CCCNC3=O)c1`, for the setting “30 µM, 30.03 µM”, the “Percent Effect” value is listed as -40%. For the molecule `CN(C)C[C@@H]1C[C@@H]2CN(Cc3nccn3C)CC[C@@H]2N1CC1CC1`, for the setting “30.3 µM, […]”, the “Percent Effect” value amounted to -12.03%.

Take `CCC1c2ccc(C)n2CCN1C(=O)Cn1cnc2sc(C)cc2c1=O` (stereo unspecified): for the setting “30.3 µM, […]”, the “Percent Effect” value is recorded as 55.61%. For the molecule `CN1CCC(NC(=O)Cc2csc(C(C)(C)C)n2)CC1`, where the note is “30.3 µM, […]”, the “Percent Effect” value amounted to 4.768%.

For the molecule `CN(C)S(=O)(=O)c1ccc(-c2nc(C#N)c(NC3CC3)o2)o1`, the “Percent Effect” value (30 µM, 30.03 µM) is given as -26.91%. For the molecule `COc1cc(-c2nc3c([nH]2)CCCNC3=O)cc(OC)c1OC`, where the note is “30 µM, 30.03 µM”, the “Percent Effect” value is reported as -56.65%. As for `Cc1ccc(-n2cc(CN3CCOCC(CN(C)C)C3)cn2)cc1C` (stereo unspecified), the “Percent Effect” value (30.3 µM, […]) was 98.04%. On to `CCn1ccnc1C1CCN(Cc2cccc(C)n2)CC1`, for which the “Percent Effect” value (30 µM, 30.03 µM) was -34.54%. As for `O=C(COC[C@@]12CCC[C@@H]1CN(C1CCC1)C2)N1CCCC1.O=C(O)C(F)(F)F`, where the note is “30.3 µM, […]”, the “Percent Effect” value was -61.71%. For `CNC(=O)c1ccc(CN(C)C(=O)Nc2nnc(C(C)C)s2)cc1`, for the setting “30 µM, 30.03 µM”, the “Percent Effect” value was 1.168%. For the molecule `CCCN1CCC(Nc2cc(-c3ccccc3)ccc2OC)CC1`, the “Percent Effect” value (30.3 µM, […]) was found to be 57.37%. Turning to `Cc1nn(CC(=O)N2CCN(Cc3cn(C)nc3C)CC2)cc1Br`, the “Percent Effect” value (30 µM, 30.03 µM) is -22.12%.

Regarding `Cc1cc(NC(C)c2n[nH]c(C)n2)n2nc(C)c(C)c2n1` (stereo unspecified), the “Percent Effect” value (30 µM, 30.03 µM) is listed as -65.68%. On to `CNC(=O)COC1COC2(CCN(Cc3cccnc3OC)CC2)C1.O=C(O)C(F)(F)F` (stereo unspecified), for which the “Percent Effect” value (30.3 µM, […]) is on record as -30.72%. Consider `Cc1csc2c(N3CCNC(C(=O)N4CCCC4)C3)ncnc12` (stereo unspecified), for which the “Percent Effect” value (30 µM, 30.03 µM) is recorded as 24.45%.

Regarding `Cn1ccc(CN2CCC3(CCCN3CC3CC3)CC2)n1.O=C(O)C(F)(F)F.O=C(O)C(F)(F)F`, the “Percent Effect” value (30.3 µM, […]) was -89.65%. Turning to `O=C(O)C(F)(F)F.O=C(c1ccccc1)N1C[C@H]2CCC[C@@]2(COCc2ccncc2)C1`, the “Percent Effect” value (30 µM, 30.03 µM) is recorded as -75.85%. For the molecule `COCCn1cc(NC(=O)NCC2CCN(c3ccccc3)C2)cn1` (stereo unspecified), under “30 µM, 30.03 µM”, the “Percent Effect” value came to -68.77%.

In the case of `COCCN1CCC(CNC(=O)Nc2ccc(-c3ccccc3)cc2)C1` (stereo unspecified), the “Percent Effect” value (30.3 µM, […]) is on record as 100.6%. With `COc1ccc(-c2cc(CN)nc3ccnn23)cc1.Cl`, for the setting “30.3 µM, […]”, the “Percent Effect” value amounted to -10.95%. As to `Cc1n[nH]cc1CNC1(c2ccc(F)cc2)CCCC1`, the “Percent Effect” value (30.3 µM, […]) is -110.9%. Regarding `CN1C[C@@H]2CC[C@H](CC1=O)N2C(=O)c1ccc(-c2ccccc2)[nH]c1=O`, the “Percent Effect” value (30.3 µM, […]) is recorded as 2.014%. As to `COc1ccc(CN2CCn3c(C(=O)N(C)C)cnc3C2)cc1.O=C(O)C(F)(F)F`, the “Percent Effect” value (30.3 µM, […]) was -109.7%. For `COc1ccnc(NC(=O)c2cscc2C)c1`, the “Percent Effect” value (30 µM, 30.03 µM) is 88.82%. `COC1COC2(CCN(Cc3ccccc3C)CC2)C1.O=C(O)C(F)(F)F` (stereo unspecified): the “Percent Effect” value (30 µM, 30.03 µM) is given as -3.278%.

As for `O=C(O)C(F)(F)F.O=C([C@H]1CCCO1)N1CCN(CCn2cccn2)c2ncccc2C1`, the “Percent Effect” value (30.3 µM, […]) is recorded as -89.38%.

For the molecule `CCCN1CCC(NC(=O)c2csc(C)c2C)CC1`, the “Percent Effect” value (30.3 µM, […]) is given as -65.99%. For `Cn1nc(CN2CCC(c3ccncc3)CC2)c2c(Cl)cccc21`, where the note is “30.3 µM, […]”, the “Percent Effect” value was 31.87%. Turning to `CCc1noc(CNCCn2cc(C)cn2)n1`, the “Percent Effect” value (30.3 µM, […]) is reported as -10.46%. Take `CC(NC(=O)NCc1cc(Br)cs1)c1ccccn1` (stereo unspecified): for the setting “10 µM”, the “Percent Effect” value is -58.94%. For `COc1ccc(CN2CCC(c3nnc(-c4scnc4C)o3)CC2)cc1`, the “Percent Effect” value (30.3 µM, […]) was 3.062%. As for `CCCn1cc(-c2ccnc(NC3CCc4ccccc43)n2)c(C)n1` (stereo unspecified), the “Percent Effect” value (30 µM, 30.03 µM) amounted to 34.15%. Consider `CCCn1cc(-c2ccnc(NC3CCc4ccccc4C3)n2)c(C)n1` (stereo unspecified), for which the “Percent Effect” value (30 µM, 30.03 µM) stood at 2.067%. In the case of `CCCn1ncc(-c2ccnc(NC3CCSC3)n2)c1C` (stereo unspecified), the “Percent Effect” value (30.3 µM, […]) is reported as 99.54%.

On to `CCCn1cc(-c2ccnc(NC3CCCc4ccccc43)n2)c(C)n1` (stereo unspecified), for which, for the setting “30 µM, 30.03 µM”, the “Percent Effect” value turned out to be 15.8%. `CCCn1ncc(-c2ccnc(NC3CCCc4ccccc43)n2)c1C` (stereo unspecified): under “30 µM, 30.03 µM”, the “Percent Effect” value worked out at 93.43%.

Turning to `CCc1cc(N[C@@H]2C[C@H]3CC[C@@H]2C3)n2nccc2n1`, where the note is “30 µM, 30.03 µM”, the “Percent Effect” value was determined as 24.99%. `CCCn1ncc(-c2ccnc(N[C@@H]3C[C@@H]4CC[C@H]3C4)n2)c1C`: the “Percent Effect” value (30.3 µM, […]) came to 89.15%. With `CCCn1ncc(-c2ccnc(NC3CC(C)(C)NC(C)(C)C3)n2)c1C`, the “Percent Effect” value (30.3 µM, […]) was 25.37%. The same measure, in the same setting: for `Cn1ncc2c(N[C@@H]3C[C@@H]4CC[C@H]3C4)nc(-c3ccncc3)nc21` the value was -15.13%. As for `Cc1ccc(C(=O)N2CCC3(CCN3c3ncccn3)C2)cn1.O=C(O)C(F)(F)F` (stereo unspecified), the “Percent Effect” value (30 µM, 30.03 µM) is listed as -27.47%. With `COC(=O)CCN(C)C(=O)c1csc(Cc2ccccc2F)n1`, where the note is “30 µM, 30.03 µM”, the “Percent Effect” value is -48.33%. As for `O=C(O)C(F)(F)F.O=C(c1ccccc1)N1CCC2(CCCN2c2ncccn2)CC1`, where the note is “30 µM, 30.03 µM”, the “Percent Effect” value is recorded as -3.287%. Turning to `Cc1nnsc1CN1C[C@H]2CC[C@@H]1CN(Cc1ccc(F)cc1)C2`, the “Percent Effect” value (30 µM, 30.03 µM) was -34.67%.

Consider `CCCN1C[C@H]2CC[C@@H]1CN(Cc1cccc(O)c1)C2`, for which, where the note is “30.3 µM, […]”, the “Percent Effect” value is -137.4%. As to `Oc1cccc(CN2C[C@H]3CC[C@@H]2CN(Cc2ccc(F)cc2)C3)c1`, the “Percent Effect” value (30.3 µM, […]) turned out to be 102.6%.
